The text below walks through data of PubChem BioAssay.

The nature of this experiment: probe aDKK1 binding to arrayed compounds – biochemical, biotinylated probe, 635/667 nm fluorescence, primary screen (AID 1099).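 Note: score merges 667nm spot fluorescence with signal to noise across triplicate slides; reference of the scale not given here.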 Conditions: small-molecule microarray, higher = more signal.
Take `N#Cc1ccc(NN2C(C(O)c3ccc(Br)cc3)C=CC3C(=O)N(c4ccccc4)C(=O)C32)cc1` (stereo unspecified): the composite z-score stood at 0.96.

As for `CC1CC/C=C\[C@H]2OC34C=CCN(c5ccc(Cl)cc5)C(=O)[C@H]3N(C(C)CO)C(=O)[C@]4(C)C2C(=O)O1` (stereo partly specified), the composite z-score was -0.132.

The molecule `CO[C@H]1O[C@H](CO)[C@@H](OC(=O)Nc2ccc(Br)cc2)[C@@H]2OC(=O)[C@@H](Cc3ccccc3)C/C=C/C[C@H](Cc3ccccc3)C(=O)O[C@@H]12` displayed a composite z-score of -0.139.

Turning to `CCOC(=O)C[C@H]1[C@H](OC(=O)c2cc3ccccc3oc2=O)[C@@H](NC(=O)c2ccccc2)c2cc(OCCCO)ccc2N1C(=O)c1ccccc1`, the composite z-score is -0.198.

On to `O=C1OCCC=C[C@H]2OC34C=CCN(c5ccc6ccccc6c5)C(=O)[C@H]3N(CCCO)C(=O)[C@@H]4C12` (stereo partly specified), for which the composite z-score is -0.258.

The molecule `O=C1C2C=CC(C(O)C3CC=CCC3)N(Nc3ccccc3)C2C(=O)N1c1ccccc1` (stereo unspecified) registered a composite z-score of 1.13.

Molecule `Cc1ccc(S[C@]2(C(=O)NC(C)C)CC(=O)N(Cc3cc(C(F)(F)F)cc(C(F)(F)F)c3)[C@@H]2c2ccc(CO)cc2)cc1` showed a composite z-score of -0.227.

As to `CCOC(=O)C[C@H]1[C@H](OC(=O)c2ccccc2-c2ccccc2)[C@@H](NC(=O)c2ccc3ccccc3n2)c2cc(OCCCO)ccc2N1C(=O)Cc1ccc(OC)cc1`, the composite z-score is 0.0006.

For `CC(C)c1ccc(NN2C(C(O)c3ccc(C#N)cc3)C=CC3C(=O)N(c4ccccc4)C(=O)C32)cc1` (stereo unspecified), the composite z-score came to 0.935.

`CCC#CCN(Cc1ccccc1Br)[C@H](/C=C/C1CC1)[C@@H](O)Cc1ccccc1` yielded a composite z-score of 0.0547.

As to `C=C[C@@H](OC)[C@H](OC(=O)Nc1ccc(OC)cc1)c1ccc(O)c(F)c1`, the composite z-score was -0.515.

Consider `C=CCC(OC(C)=O)[C@@H]1[C@@H](N(Cc2ccc(-c3cccc(C(F)(F)F)c3)o2)C(=O)c2ccc(-c3ccccc3)cc2)c2cc(OCCCO)ccc2N1C(=O)Cc1ccc2ccccc2c1` (stereo partly specified), for which the composite z-score was -0.155.

For the molecule `CCOC(=O)C1=C[C@@H](c2ccccc2)N(S(=O)(=O)c2ccc(C)cc2)[C@H]1c1ccc(OC)cc1`, the composite z-score turned out to be 1.16.

As to `CS(=O)(=O)CCOC(=O)C1=CC(CCCO)=CC(c2ccc(CN3CCCC3)cc2)N(Cc2sc3ccccc3c2Cl)C=C1C(=O)OCCS(C)(=O)=O` (stereo unspecified), the composite z-score is 0.518.

Take `CCOC(=O)C[C@H]1[C@H](OC(=O)Cc2ccc3c(c2)OCO3)[C@@H](NC(=O)c2ccc3ccccc3n2)c2cc(OCCCO)ccc2N1C(=O)c1ccc2ccccc2n1`: the composite z-score amounted to 0.0134.

`C=CCC(OC(C)=O)[C@@H]1[C@@H](N(Cc2ccc(-c3ccccc3)cc2)C(=O)c2ccc(-c3ccccc3)cc2)c2cc(OCCCO)ccc2N1C(=O)c1ccc2ccccc2c1` (stereo partly specified) registered a composite z-score of -0.302.

Turning to `Cc1ccc(NN2C(C(O)c3c(F)cccc3Cl)C=CC3C(=O)N(C4CCCCC4)C(=O)C32)cc1` (stereo unspecified), the composite z-score came out at 0.827.

As for `CN(C)C(=O)[C@]1(Cc2ccccc2CN=[N+]=[N-])N=C(c2ccc(OCCCO)cc2)O[C@@H]1c1ccccc1`, the composite z-score turned out to be 0.161.

Molecule `Cc1ccc(S[C@]2(C(=O)O)CC(=O)N(C3CCCCC3)[C@@H]2c2ccc(CO)cc2I)cc1` showed a composite z-score of 0.431.

The molecule `CCOC(=O)C[C@H]1[C@H](OC(=O)c2cc3ccccc3oc2=O)[C@@H](NC(=O)CC(C)C)c2cc(OCCCO)ccc2N1C(=O)c1ccc2ccccc2n1` gave a composite z-score of -0.12.

The molecule `CCOC(=O)C[C@H]1[C@H](OC(=O)c2ccc(-c3ccccc3)cc2)[C@@H](NC(=O)CC(C)C)c2cc(OCCCO)ccc2N1C(=O)c1ccc2ccccc2n1` registered a composite z-score of -0.239.

Turning to `CCOC(=O)C[C@H]1[C@H](OC(=O)c2ccc(C(=O)c3ccccc3)cc2)[C@@H](NC(=O)c2ccc3ccccc3n2)c2cc(OCCCO)ccc2N1C(=O)Cc1ccc(OC)cc1`, the composite z-score was 0.57.

`COc1ccc([Si](C)(C)[C@@H]2[C@@H](CC(=O)N(CCO)Cc3ccccc3)O[C@]3(C(=O)N(Cc4cccc(N5CCCCC5=O)c4)c4ccccc43)[C@H]2C)cc1` came in with a composite z-score of -0.0247.

The molecule `COC(=O)[C@]1(CCS(=O)(=O)c2ccccc2)N=C(c2ccc(OCCCO)cc2)O[C@@H]1c1ccccc1N=[N+]=[N-]` returned a composite z-score of 0.99.

As for `COC(=O)[C@@]1(Cc2ccccc2)[C@H]2c3cc(C(=O)N4CCCC4)n(CCc4ccccn4)c3C[C@H]2CN1C(=O)c1ccccc1`, the composite z-score stood at 0.897.

`CCCN1C(=O)[C@@]2(Cc3ccccc31)N=C(c1ccc(OCCCO)cc1)O[C@H]2c1ccccc1` returned a composite z-score of 0.402.

Consider `COC(=O)[C@@]1(Cc2ccc(F)cc2)[C@H]2c3cc(C(=O)N(C)C)n(Cc4ccc(OC(F)(F)F)cc4)c3C[C@H]2CN1C(=O)c1ccccc1`, for which the composite z-score was -0.0448.

For `CC(=O)N1CC2(CC2)CC1c1ccccc1` (stereo unspecified), the composite z-score stood at 0.234.

As to `CC(C)[Si](C#CCCCC#N)(O[C@H](c1ccccc1)c1cn(Cc2ccccc2)nn1)C(C)C`, the composite z-score was -0.17.

`COCCOC(=O)N1C(=O)[C@@]2(c3cc(C#CC4(O)CCCCCC4)ccc31)[C@H](c1ccc(O)cc1)N1[C@H](c3ccccc3)[C@H](c3ccccc3)OC(=O)[C@H]1[C@@H]2C(=O)N1CCN(c2ncccn2)CC1`: the composite z-score was 0.0005.

`CC1=C2[C@@H](CCc3ccccc3)OB(O)C[C@@H]2[C@@H]2C(=O)N(Cc3ccccc3)C(=O)[C@@H]2C1` registered a composite z-score of -0.155.

Molecule `CCOC(=O)C[C@H]1[C@H](OC(=O)Cc2ccc3c(c2)OCO3)[C@@H](NC(=O)C2CCCCC2)c2cc(OCCCO)ccc2N1C(=O)c1ccccc1` showed a composite z-score of -0.173.

In the case of `COCCCNC(=O)[C@@]1(CCC(=O)OC(C)(C)C)N=C(c2ccc(OCCCO)cc2)O[C@H]1c1ccccc1N=[N+]=[N-]`, the composite z-score was 1.36.

Turning to `[N-]=[N+]=Nc1ccccc1C[C@]1(C(=O)NCC(O)CO)COC(c2ccc(OCCCO)cc2)=N1` (stereo partly specified), the composite z-score was determined as 0.72.

`CCCC[C@@H](O)C1=C(COC)C[C@H]2C(=O)N(C)C(=O)[C@H]2[C@H]1CO` displayed a composite z-score of -0.491.

On to `CCCCCCc1nc(Cc2cc(OC)c(OC)c(OC)c2)cc2c1[Si](C(C)C)(C(C)C)OC2`, for which the composite z-score is -0.227.
